From PubChem BioAssay (EPA / NIEHS)
Several values for one entry are separate records, joined by “and”; a condition that tells them apart may be missing. Equal entries are not always repeated. Some structures have more than one record in an assay (separate samples or runs), and their calls can disagree. Activity calls are given as the source filed them. How the source made its calls: active means hit-call score of the fitted dose curve at least 0.9, where 1 is the maximum; inactive means score below 0.9.

What was measured:
[1] = read-out: Urokinase-type plasminogen activator receptor (uPAR), PLAUR (gene 5329); experiment: BSK_4H_uPAR: BioMAP Diversity Plus: 4H Assay for Urokinase-type plasminogen activator receptor (uPAR) Biomarker Activity (AID 2283030); details: primary human endothelial cells (HUVEC); actives raise or lower the signal
Method in brief: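 Primary human umbilical vein endothelial cells were exposed to chemical for 24 h before cell-surface uPAR was quantified by ELISA. Activity was fitted bidirectionally against the DMSO negative control baseline.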

[2] = read-out: Vascular endothelial growth factor receptor 2 (Homo sapiens) (UniProt P35968); experiment: BSK_4H_VEGFRII: BioMAP Diversity Plus: 4H Assay for Vascular endothelial growth factor receptor 2 (VEGFR2) Biomarker Activity (AID 2283031); details: primary human endothelial cells (HUVEC); actives raise or lower the signal;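 on AC50: cell-surface VEGFR2 protein level quantified by ELISA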
Method in brief: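 Primary human umbilical vein endothelial cells in the BioMAP 4H system were dosed with test chemical, and 24 h later VEGFRII was measured by ELISA. Activity was fitted bidirectionally against DMSO as negative control and baseline.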

[3] = read-out: Human Leukocyte Antigen - DR isotype (HLADR), HLA-DRA (gene 3122); experiment: BSK_BE3C_HLADR: BioMAP Diversity Plus: BE3C Assay for Human Leukocyte Antigen - DR isotype (HLADR) Biomarker Activity (AID 2283032); details: primary human bronchial epithelial cells; actives raise or lower the signal
Method in brief: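 Cell-surface HLA-DR ELISA readout at 24 h after dosing in the BE3C primary human lung bronchial epithelial system; gain or loss of signal against DMSO, with parallel sulforhodamine B staining of total protein for overt cytotoxicity.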

[4] = read-out: Vascular cell adhesion molecule 1 (VCAM1), VCAM1 (gene 7412); experiment: BSK_4H_VCAM1: BioMAP Diversity Plus: 4H Assay for Vascular cell adhesion molecule 1 (VCAM1) Biomarker Activity (AID 2283033); details: primary human endothelial cells (HUVEC); actives raise or lower the signal
Method in brief: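 VCAM-1 ELISA read 24 h after chemical dosing of HUVEC in the BioMAP 4H system, with gain or loss of signal fitted relative to DMSO. Parallel SRB staining (560 nm) checked overt cytotoxicity.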

[5] = read-out: Interferon-gamma inducible Protein 10 (IP10), CXCL10 (gene 3627); experiment: BSK_BE3C_IP10: BioMAP Diversity Plus: BE3C Assay for Interferon-gamma inducible Protein 10 (IP10) Biomarker Activity (AID 2283034); details: primary human bronchial epithelial cells; actives raise or lower the signal
Method in brief: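 IP-10 quantified by ELISA in human primary bronchial epithelial cell cultures at 24 hours post-dosing. Gain or loss of signal fitted relative to DMSO; parallel SRB staining assessed overt cytotoxicity.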

[6] = read-out: Monokine induced gamma interferon (MIG), CXCL9 (gene 4283); experiment: BSK_BE3C_MIG: BioMAP Diversity Plus: BE3C Assay for Monokine induced gamma interferon (MIG) Biomarker Activity (AID 2283035); details: primary human bronchial epithelial cells; actives raise or lower the signal
Method in brief: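 Dose cells (human primary bronchial epithelial), incubate 24 h, quantify MIG by ELISA, then fit concentration–response in both directions relative to DMSO control.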

[7] = read-out: Plasminogen activator inhibitor-1 (PAI1), SERPINE1 (gene 5054); experiment: BSK_BE3C_PAI1: BioMAP Diversity Plus: BE3C Assay for Plasminogen activator inhibitor-1 (PAI1) Biomarker Activity (AID 2283037); details: primary human bronchial epithelial cells; actives raise or lower the signal
Method in brief: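 PAI-1 was measured by ELISA in human primary bronchial epithelial cultures 24 h after chemical dosing, with cytotoxicity checked by SRB total-protein staining in parallel cultures. Activity was fitted in both directions relative to DMSO.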

[8] = read-out: urokinase plasminogen activator (uPA), PLAU (gene 5328); experiment: BSK_BE3C_uPA: BioMAP Diversity Plus: BE3C Assay for urokinase plasminogen activator (uPA) Biomarker Activity (AID 2283038); details: primary human bronchial epithelial cells; actives raise or lower the signal
Method in brief: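 Human primary bronchial epithelial cells were exposed to chemical for 24 h, then uPA levels were measured by ELISA. Responses were fitted bidirectionally against DMSO as negative control and baseline. Parallel SRB staining of total protein gauged overt cytotoxicity.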

[9] = read-out: Urokinase-type plasminogen activator receptor (uPAR), PLAUR (gene 5329); experiment: BSK_BE3C_uPAR: BioMAP Diversity Plus: BE3C Assay for Urokinase-type plasminogen activator receptor (uPAR) Biomarker Activity (AID 2283039); details: primary human bronchial epithelial cells; actives raise or lower the signal
Method in brief: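 uPAR levels were measured by ELISA after 24 h compound treatment of primary human bronchial epithelial cells, fitted in both directions relative to DMSO. Parallel SRB staining served as the cytotoxicity read-out.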

[10] = read-out: Interleukin-6 (IL6), IL6 (gene 3569); experiment: BSK_CASM3C_IL6: BioMAP Diversity Plus: CASM3C Assay for Interleukin-6 (IL6) Biomarker Activity for (AID 2283040); details: primary human coronary artery smooth muscle cells; actives raise or lower the signal
[11] = read-out: Tissue plasminogen activator (tPA), PLAT (gene 5327); experiment: BSK_BE3C_tPA: BioMAP Diversity Plus: BE3C Assay for Tissue plasminogen activator (tPA) Biomarker Activity (AID 2283041); details: primary human bronchial epithelial cells; actives raise or lower the signal
Method in brief: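 tPA measured by ELISA 24 h after dosing human primary bronchial epithelial cells (BE3C system). Changes in either direction were fitted against DMSO. Parallel cultures were stained with SRB to flag overt cytotoxicity.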

[12] = read-out: Interleukin-8 (IL8), CXCL8 (gene 3576); experiment: BSK_CASM3C_IL8: BioMAP Diversity Plus: CASM3C Assay for Interleukin-8 (IL8) Biomarker Activity (AID 2283042); details: primary human coronary artery smooth muscle cells; actives raise or lower the signal;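 further: IL-8 protein level quantified by ELISA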
[13] = read-out: Human Leukocyte Antigen - DR isotype (HLADR), HLA-DRA (gene 3122); experiment: BSK_CASM3C_HLADR: BioMAP Diversity Plus: CASM3C Assay for Human Leukocyte Antigen - DR isotype (HLADR) Biomarker Activity (AID 2283043); details: primary human coronary artery smooth muscle cells; actives raise or lower the signal;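 further: cell-surface HLA-DR protein level quantified by ELISA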
[14] = read-out: Macrophage colony-stimulating factor (MCSF), CSF1 (gene 1435); experiment: BSK_CASM3C_MCSF: BioMAP Diversity Plus: CASM3C Assay for Macrophage colony-stimulating factor (MCSF) Biomarker Activity (AID 2283044); details: primary human coronary artery smooth muscle cells; actives raise or lower the signal;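 further: M-CSF protein amount quantified by ELISA after 24 h exposure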
[15] = read-out: Low-density lipoprotein receptor (LDLR), LDLR (gene 3949); experiment: BSK_CASM3C_LDLR: BioMAP Diversity Plus: CASM3C Assay for Low-density lipoprotein receptor (LDLR) Biomarker Activity (AID 2283045); details: primary human coronary artery smooth muscle cells; actives raise or lower the signal;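 further: LDLR protein level on the cell surface quantified by ELISA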
[16] = read-out: Monocyte Chemoattractant Protein-1 (MCP1), CCL2 (gene 6347); experiment: BSK_CASM3C_MCP1: BioMAP Diversity Plus: CASM3C Assay for Monocyte Chemoattractant Protein-1 (MCP1) Biomarker Activity (AID 2283046); details: primary human coronary artery smooth muscle cells; actives raise or lower the signal;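 further: MCP-1 level quantified by ELISA 24 h after dosing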
[17] = BSK_CASM3C_Proliferation: Cell Proliferation Assessment in the BioMAP Diversity Plus: CASM3C Assay (AID 2283047); details: primary human coronary artery smooth muscle cells;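 further: sulforhodamine B total protein stain as relative cell number at 560 nm; sub-confluent cells exposed 48 h before staining; fitted both ways against DMSO so gain or loss of cell number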
[18] = read-out: Monokine induced gamma interferon (MIG), CXCL9 (gene 4283); experiment: BSK_CASM3C_MIG: BioMAP Diversity Plus: CASM3C Assay for Monokine induced gamma interferon (MIG) Biomarker Activity (AID 2283048); details: primary human coronary artery smooth muscle cells; actives raise or lower the signal
[19] = read-out: serum amyloid A (SAA), SAA1 (gene 6288); experiment: BSK_CASM3C_SAA: BioMAP Diversity Plus: CASM3C Assay for serum amyloid A (SAA) Biomarker Activity (AID 2283049); details: primary human coronary artery smooth muscle cells; actives raise or lower the signal;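 further: SAA protein level quantified by ELISA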
[20] = read-out: Transforming growth factor beta 1 (TGFb1), TGFB1 (gene 7040); experiment: BSK_BE3C_TGFb1: BioMAP Diversity Plus: BE3C Assay for Transforming growth factor beta 1 (TGFb1) Biomarker Activity (AID 2283036); details: primary human bronchial epithelial cells; actives raise or lower the signal
Method in brief: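 ELISA readout of TGF-b1 from human lung bronchial epithelial primary cells, taken 24 h post-treatment. Gain or loss of signal fitted relative to DMSO baseline, with parallel SRB staining for overt cytotoxicity.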

Measured: AC50

O=C(Cl)C(F)(F)C(F)(F)C(F)(F)C(F)(F)C(F)(F)C(F)(F)F
inactive: [1] | [2] | [3] | [4] | [5] | [6] | [7] | [8] | [9] | [10] | [11] | [12] | [13] | [14] | [15] | [16] | [17] | [18] | [19]

CCN(CC)c1ccc(N=Nc2ccccc2)cc1
inactive: [1] | [3] | [6] | [8] | [9] | [10] | [12] | [14] | [15] | [18] | [19]
active: [2] 20 µM | [4] 16.9 µM | [5] 10.2 µM | [20] 20 µM | [7] 29.3 µM | [11] 27.7 µM | [13] 31.9 µM | [16] 4.07 µM | [17] 8.48 µM

O=C(Cl)C(F)(F)C(F)(F)C(F)(F)C(F)(F)C(F)(F)C(F)(F)C(F)(F)F
inactive: [2] | [3] | [4] | [5] | [6] | [7] | [8] | [9] | [10] | [11] | [12] | [13] | [14] | [15] | [16] | [17] | [18] | [19]
active: [5] 19.8 µM

OCC(F)(F)C(F)(F)C(F)(F)CO
inactive: [1] | [2] | [3] | [4] | [5] | [6] | [7] | [8] | [9] | [10] | [11] | [12] | [13] | [14] | [15] | [16] | [17] | [18] | [19]

NCC(F)(F)C(F)(F)C(F)(F)C(F)(F)C(F)(F)C(F)(F)C(F)(F)C(F)(F)F
inactive: [1] | [2] | [3] | [4] | [5] | [6] | [7] | [8] | [9] | [10] | [11] | [12] | [13] | [14] | [15] | [16] | [17] | [18] | [19]

O=C(F)C1(F)C(F)(F)C(F)(F)C(F)(F)C(F)(F)C1(F)F
inactive: [1] | [2] | [3] | [4] | [5] | [6] | [7] | [8] | [9] | [10] | [11] | [12] | [13] | [14] | [15] | [16] | [17] | [18] | [19]

NS(=O)(=O)C(F)(F)C(F)(F)C(F)(F)C(F)(F)C(F)(F)C(F)(F)F
active: [4] 30 µM | [5] 30 µM and 24.4 µM | [7] 7.32 µM | [9] 41.8 µM | [11] 49 µM and 47.5 µM
inactive: [2] | [3] | [4] | [6] | [7] | [8] | [9] | [10] | [12] | [13] | [14] | [15] | [16] | [17] | [18] | [19]

Nc1cc([N+](=O)[O-])cc(Cl)c1O
inactive: [1] | [2] | [3] | [4] | [6] | [20] | [7] | [8] | [9] | [10] | [11] | [12] | [13] | [14] | [15] | [16] | [17] | [18] | [19]
active: [5] 3.97 µM

CNS(=O)(=O)C(F)(F)C(F)(F)C(F)(F)C(F)(F)C(F)(F)C(F)(F)C(F)(F)C(F)(F)F
inactive: [2] | [3] | [4] | [5] | [6] | [8] | [9] | [10] | [12] | [13] | [14] | [15] | [16] | [17] | [18] | [19]
active: [5] 13.3 µM | [7] 2.67 µM and 1.97 µM | [11] 220 nM and 654 nM | [17] 35.4 µM

C=CC(=O)OCC(F)(F)C(F)(F)C(F)(F)COC(=O)C=C
active: [2] 53.8 µM | [3] 34.2 µM and 21.4 µM | [4] 19.1 µM and 14 µM | [5] 46.7 µM and 35.5 µM | [6] 51.8 µM and 49.1 µM | [8] 20.6 µM and 27.4 µM | [9] 30 µM and 22.8 µM | [10] 30 µM and 17 µM | [11] 15.4 µM and 11.4 µM | [12] 26.6 µM and 22.5 µM | [13] 38.6 µM and 27.7 µM | [14] 40.1 µM and 34.8 µM | [15] 42.2 µM and 42.9 µM | [16] 44.3 µM and 42.5 µM | [17] 8.23 µM and 8.81 µM | [18] 27.1 µM and 25.4 µM | [19] 41.4 µM and 33.7 µM
inactive: [2] | [7]

Cc1ccc(O)c(-n2nc3ccccc3n2)c1
inactive: [1] | [2] | [3] | [4] | [5] | [6] | [20] | [7] | [8] | [9] | [10] | [11] | [12] | [13] | [14] | [15] | [16] | [17] | [18] | [19]
